Results on 14 sequences are retold here after article PMC5700166.

Experiment in all cases: protein-binding microarray (PBM); PBM: ~300 nM protein, 6 mM HEPES pH 7.8, 80 mM KCl, 0.5 mM EDTA, 0.5 mM EGTA, 6% glycerol, 35 ng/ul poly-dIdC, 1% milk, 1 h, room temperature; Ap Aiptasia and Nv Nematostella (sea anemones) / Co Capsaspora / Aq Amphimedon (sponge) / Dm Drosophila / Hu human; RHD is the Rel homology domain; high values mean tight binding
Common to all, as to details: dsDNA, one strand shown

For assay [1], the target named is T1, GST-Nv-NF-kB (Cys allele) (Nematostella vectensis, UniProt E5G601 2-411).
T1 sequence: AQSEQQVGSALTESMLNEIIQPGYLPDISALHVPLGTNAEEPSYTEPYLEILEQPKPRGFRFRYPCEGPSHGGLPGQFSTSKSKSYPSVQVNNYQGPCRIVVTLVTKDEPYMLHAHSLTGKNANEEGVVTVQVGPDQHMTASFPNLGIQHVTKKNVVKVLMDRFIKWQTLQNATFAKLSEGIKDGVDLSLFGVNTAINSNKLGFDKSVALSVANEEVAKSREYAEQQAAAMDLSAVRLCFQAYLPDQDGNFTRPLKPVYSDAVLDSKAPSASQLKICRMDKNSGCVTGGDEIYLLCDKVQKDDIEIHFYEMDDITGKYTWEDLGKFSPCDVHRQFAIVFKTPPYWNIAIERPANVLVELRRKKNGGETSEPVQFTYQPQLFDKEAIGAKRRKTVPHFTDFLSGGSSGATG

For assay [2], the target named is T2, GST-Nv-NF-kB (Ser allele) (Nematostella vectensis, UniProt A7UNT2 2-411).
T2 sequence: T1 sequence with Q21R, C66S, S207N, E215Q, V217A, E225K, A268E, D399E

The next assay deals with T3, GST-Co-NF-kB (Capsaspora owczarzaki, UniProt F1ARL5 200-546).
T3 sequence: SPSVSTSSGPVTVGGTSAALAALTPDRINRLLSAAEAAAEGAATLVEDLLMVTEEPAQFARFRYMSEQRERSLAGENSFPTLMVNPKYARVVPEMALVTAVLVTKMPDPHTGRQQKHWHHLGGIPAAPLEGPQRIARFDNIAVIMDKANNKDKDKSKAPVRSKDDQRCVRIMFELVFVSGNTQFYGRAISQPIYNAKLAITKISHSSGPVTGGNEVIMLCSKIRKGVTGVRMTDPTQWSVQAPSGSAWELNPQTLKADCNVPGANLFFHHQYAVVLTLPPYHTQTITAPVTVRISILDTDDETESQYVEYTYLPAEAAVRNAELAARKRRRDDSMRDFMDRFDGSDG

A further assay deals with T4, GST-Aq-NF-kB (Amphimedon queenslandica, UniProt A9Y5G7 2-389).
T4 sequence: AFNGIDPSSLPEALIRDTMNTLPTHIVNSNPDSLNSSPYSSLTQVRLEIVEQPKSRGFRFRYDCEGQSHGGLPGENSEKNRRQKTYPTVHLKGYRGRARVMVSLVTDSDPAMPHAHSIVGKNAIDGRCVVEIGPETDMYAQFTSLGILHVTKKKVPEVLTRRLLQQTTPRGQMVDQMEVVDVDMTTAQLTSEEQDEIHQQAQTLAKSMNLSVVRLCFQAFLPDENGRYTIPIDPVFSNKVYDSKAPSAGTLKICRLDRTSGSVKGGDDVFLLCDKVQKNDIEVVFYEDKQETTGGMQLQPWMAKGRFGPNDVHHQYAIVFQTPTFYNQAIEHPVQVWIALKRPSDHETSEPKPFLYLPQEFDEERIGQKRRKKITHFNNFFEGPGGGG

For a further assay, the target named is GST-Hu-p50 (Homo sapiens, UniProt P19838 7-356).
The next assay addresses T5, GST-Dm-Relish (Drosophila melanogaster, UniProt Q94527 99-473).
T5 sequence: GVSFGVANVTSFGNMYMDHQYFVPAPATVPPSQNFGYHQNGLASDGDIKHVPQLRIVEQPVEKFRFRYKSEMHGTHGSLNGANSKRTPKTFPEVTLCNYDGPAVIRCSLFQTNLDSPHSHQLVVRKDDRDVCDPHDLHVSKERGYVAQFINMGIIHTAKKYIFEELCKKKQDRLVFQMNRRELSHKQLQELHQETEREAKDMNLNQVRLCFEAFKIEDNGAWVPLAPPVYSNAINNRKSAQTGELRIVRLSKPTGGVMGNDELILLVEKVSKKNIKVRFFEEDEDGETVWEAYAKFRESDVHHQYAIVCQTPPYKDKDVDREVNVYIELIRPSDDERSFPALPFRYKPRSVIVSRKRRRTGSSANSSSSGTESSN

A further assay deals with T6, GST-Ap-NF-kB RHD (Exaiptasia pallida (Aiptasia), UniProt A0A913YAJ5 2-422).
T6 sequence: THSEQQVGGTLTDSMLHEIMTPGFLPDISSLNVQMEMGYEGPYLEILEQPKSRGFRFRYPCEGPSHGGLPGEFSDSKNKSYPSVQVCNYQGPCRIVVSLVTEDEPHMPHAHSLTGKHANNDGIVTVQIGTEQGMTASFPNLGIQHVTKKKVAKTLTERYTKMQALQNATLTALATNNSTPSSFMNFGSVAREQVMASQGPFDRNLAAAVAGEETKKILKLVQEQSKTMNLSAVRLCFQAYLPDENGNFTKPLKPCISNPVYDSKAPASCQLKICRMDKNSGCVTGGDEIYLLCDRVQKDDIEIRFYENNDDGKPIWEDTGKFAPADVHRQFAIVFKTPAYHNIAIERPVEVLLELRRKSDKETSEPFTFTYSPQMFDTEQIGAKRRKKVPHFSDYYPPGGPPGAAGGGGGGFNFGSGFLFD

Residue numbers refer to the chain shown, from its start.

Sequence of GST-Hu-p50 (P19838 7-356): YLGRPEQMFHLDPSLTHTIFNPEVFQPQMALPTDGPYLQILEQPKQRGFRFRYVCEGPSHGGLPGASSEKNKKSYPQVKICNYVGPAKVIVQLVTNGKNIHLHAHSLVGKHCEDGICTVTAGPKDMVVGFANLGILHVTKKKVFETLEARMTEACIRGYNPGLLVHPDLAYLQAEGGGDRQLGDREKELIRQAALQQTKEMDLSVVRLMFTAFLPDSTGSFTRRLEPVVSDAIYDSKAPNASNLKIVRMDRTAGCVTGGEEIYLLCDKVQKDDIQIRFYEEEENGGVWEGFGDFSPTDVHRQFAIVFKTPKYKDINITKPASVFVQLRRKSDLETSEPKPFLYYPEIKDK

Turning to “CCGATTAACATCAAAGTGGGAAATGATGTTAATCGGGTCTTGATTCGCTTGACGCTGCTG”, the binding signal in assay [1] was found to be 3.3 z-score; in assay [2], 2.91 z-score; with GST-Co-NF-kB it was 2.54 z-score; in the assay with GST-Aq-NF-kB it was 1.64 z-score; with GST-Hu-p50 it was 2.09 z-score.
For the sequence “CCGATTAACATCAGGATTTGCCCTGATGTTAATCGGGTCTTGATTCGCTTGACGCTGCTG”, the binding signal amounted to 1.25 z-score in assay [1], 3.5 z-score with GST-Aq-NF-kB and 1.37 z-score with GST-Hu-p50.
As for “CCGATTAACATCAGGTGATCACCTGATGTTAATCGGGTCTTGATTCGCTTGACGCTGCTG”, the binding signal was 2.18 z-score in assay [2], 2.86 z-score in the assay with GST-Dm-Relish, 1.32 z-score with GST-Aq-NF-kB and 1.9 z-score with GST-Hu-p50.
Consider “CCGATTAACATCAATTCCCAAAATGATGTTAATCGGGTCTTGATTCGCTTGACGCTGCTG”, for which the binding signal was 2.17 z-score in assay [1]; 2.29 z-score in assay [2]; 1.45 z-score in the assay with GST-Co-NF-kB; 1.29 z-score in the assay with GST-Dm-Relish; 1.31 z-score with GST-Aq-NF-kB; 1.25 z-score with GST-Hu-p50.
Turning to “CCGATTAACATCAGGAAATAACCTGATGTTAATCGGGTCTTGATTCGCTTGACGCTGCTG”, the binding signal in assay [1] amounted to 3.04 z-score; in assay [2] it was 3.75 z-score; with GST-Dm-Relish, 3.31 z-score; with GST-Aq-NF-kB, 4.91 z-score; with GST-Hu-p50, 5.04 z-score.
Turning to “CCGATTAACATCAAAATTTGCCCTGATGTTAATCGGGTCTTGATTCGCTTGACGCTGCTG”, the binding signal stood at 1.28 z-score in assay [2], 1.18 z-score in the assay with GST-Co-NF-kB, 1.61 z-score in the assay with GST-Aq-NF-kB and 1.54 z-score in the assay with GST-Hu-p50.
Consider “CCGATTAACATCATTCCCGGAAATGATGTTAATCGGGTCTTGATTCGCTTGACGCTGCTG”, for which the binding signal stood at 3.35 z-score in assay [1]; 2.61 z-score in assay [2]; 2.37 z-score with GST-Co-NF-kB; 1.05 z-score with GST-Dm-Relish; 2.67 z-score in the assay with GST-Aq-NF-kB; 1.79 z-score with GST-Hu-p50.
Turning to “CCGATTAACATCAGACCCCCCCCTGATGTTAATCGGGTCTTGATTCGCTTGACGCTGCTG”, the binding signal stood at 5.15 z-score with GST-Ap-NF-kB RHD; 4.59 z-score in the assay with GST-Co-NF-kB; 4.7 z-score with GST-Dm-Relish; 4.8 z-score with GST-Aq-NF-kB; 4.03 z-score in the assay with GST-Hu-p50.
In the case of “CCGATTAACATCACCGGAAATTCTGATGTTAATCGGGTCTTGATTCGCTTGACGCTGCTG”, the binding signal was determined as 1.22 z-score in assay [1]; 1.39 z-score in assay [2]; 1.78 z-score with GST-Dm-Relish; 2.51 z-score with GST-Aq-NF-kB; 2.29 z-score with GST-Hu-p50.
The matching figures for “CCGATTAACATCAAAAAAATTCCTGATGTTAATCGGGTCTTGATTCGCTTGACGCTGCTG”: 1.23 z-score, 1.22 z-score, 3.84 z-score, 2.87 z-score and 1.79 z-score.
Turning to “CCGATTAACATCAGGTAAATACCTGATGTTAATCGGGTCTTGATTCGCTTGACGCTGCTG”, the binding signal in assay [1] was 2.06 z-score; in assay [2], 3.12 z-score; with GST-Dm-Relish it was 4.77 z-score; in the assay with GST-Aq-NF-kB it was 4.2 z-score; with GST-Hu-p50, 2.11 z-score.
As to “CCGATTAACATCAAAAAAGTCCGTGATGTTAATCGGGTCTTGATTCGCTTGACGCTGCTG”, the binding signal came out at 1.12 z-score in assay [1], 4.7 z-score with GST-Dm-Relish, 3.69 z-score with GST-Aq-NF-kB and 1.4 z-score in the assay with GST-Hu-p50.
Turning to “CCGATTAACATCAAAATTTACCATGATGTTAATCGGGTCTTGATTCGCTTGACGCTGCTG”, the binding signal worked out at 2.56 z-score in assay [2], 2.43 z-score with GST-Dm-Relish, 1.07 z-score in the assay with GST-Aq-NF-kB and 2.22 z-score in the assay with GST-Hu-p50.
Turning to “CCGATTAACATCAGGGAGTACACTGATGTTAATCGGGTCTTGATTCGCTTGACGCTGCTG”, the binding signal amounted to 1.96 z-score with GST-Ap-NF-kB RHD; 1.03 z-score with GST-Co-NF-kB; 1.58 z-score with GST-Dm-Relish; 1.84 z-score with GST-Aq-NF-kB; 1.1 z-score with GST-Hu-p50.
